Experimental data published in PubChem BioAssay AID595 (National Center for Advancing Translational Sciences (NCATS), 2007).
About 310 (0.44%) of roughly 71,000 compounds were called active. Another 5% or so got no clear call; they are omitted. Calls come from the whole dose curve; as a rule, active = well fitted curve in either direction with a large enough effect; inconclusive = small, poorly fitted or top-dose-only effect, or another doubt; inactive = flat fitted curve, though single readings scatter. For the sample, actives were picked, then their nearest neighbours and some compounds at random.

Each compound was assayed on Hsp90 C-terminal peptide / TPR2A (Hop) interaction, human (assay: qHTS Assay for Disrupters of an Hsp90 Co-Chaperone Interaction). Details: AlphaScreen TPR2A-His6 binding biotin-Hsp90 C-terminal peptide; series mostly up to 57 µM.
Excerpt: NIH Chemical Genomics Center [NCGC]
NIH Molecular Libraries Screening Centers Network [MLSCN]
Hsp90 (heat shock protein 90) is the essential molecular chaperone and it accounts for 1-2% of all cytosolic proteins and is critical for the activity of diverse cellular proteins that are involved in a variety of cellular processes, including development, cell cycle, and steroid hormone signaling. Its client proteins include signaling kinases such as IGF1R, Akt, v-Src, Raf-1; regulators of cell survival such as Bcr-Abl; and transcription factors such as mutated p53, estrogen and progesterone receptors. Hsp90 has emerged as an important target for cancer treatment due to its essential role in maintaining transformation and regulating the function of oncogenic signaling proteins.
The in vivo function of Hsp90 is regulated by the binding and hydrolysis of ATP at its N-terminal. Geldanamycin binds to ATP site and inhibit Hsp90 function. Geldanamycin and its analogues are under clinical trials in cancer patients.
This domain contains the binding site for tetratricopeptide repeat (TPR) domains on HOP (Hsp Organizing Protein). TPR is a structural motif used by a significant number of cochaperones by which the in vivo function of Hsp90 is regulated. TPR2A on HOP binds specifically to MEEVD motif of the C-terminal of Hsp90.
A homogeneous AlphaScreen is developed to assess the interaction between TPR2A and MEEVD motif of the C-terminal of Hsp90 by using the isolated TPR2A domain and a synthesized 20mer Hsp90 C terminal peptide. AlphaScreen is two bead-based proximity-dependent chemical energy transfer luminescent assay platform. TPR2A-His-6 and biotinylated Hsp90 C terminal peptide will bring streptavidin donor beads and nickel chelate acceptor beads to a proximity range (less than 200 nm), and subsequently lead a chemical luminescent reaction upon exciting donor beads with 680 nm laser. Inhibition of TPR2A and MEEVD motif interaction by small molecules could attenuate or abolish this chemical luminescent reaction.
Counter screening: Biotinylated-His-6 (PerkinElmer) can be utilized as a counter screen, as it serves as a linker to bring streptavidin beads and nickel chelate beads together. The counter screen can exclude alpha screen platform false positives due to small molecules being metal chelators, biotin analogues and imidazole analogues, or due to interfering with oxygen release from donor beads. Such an assay should be utilized to qualify any activity observed in this screen.
NCGC Assay Protocol Summary:
The assay was performed on 1536-well white plate (untreated solid bottom). Liquids were dispensed by 1536-well plate washer (Kalypsys, San Diego, CA). Plates were read on EnVision (PerkinElmer, Boston, MA).TPR2A-His6 was produced using a bacteria expression system and purified using a well developed method (Ghosh et al., 2000). Hsp90 C terminal 20-mer peptide with or without an N-terminal biotin group are synthesized using automated solid phase synthesis by the Yale Keck facility. The composition of assay buffer was (in mM) 25 HEPES, 100 KCl, 2 MgCl2 and 2 DTT; 0.1% BSA and 0.01% Tween-20. TPR2A-His6 binding to biotin-Hsp90 will bring streptavidin donor beads and nickel chelate acceptor beads (PerkinElmer) together and can be measured by Alpha reading by EnVision (PerkinElmer). Free Hsp90 blocks biotin-Hsp90 binding to TPR2 and serves as a positive control in the current asssay.
The assay was performed at room temperature. All compounds were screened as titrations from […] to 46 uM final concentration. The assay was performed in 1536-well format plates (untreated white solid bottom, Corning Inc.) as follows:
Sequence,Parameter,Value,Description
1,Reagent,3 uL TPR2A-His6,Final concentration was 5nM
2,Compound,23 nL,Final titration was from 0.7 nM to 46 uM
3,Time,15 minutes,Room temperature
4,Reagent,1 uL biotin-Hsp90,With and without free Hsp90. Final concentration was 10 nM for biotin-Hsp90 and 10uM for free Hsp90.
5,Time,1 hour,Room temperature
[…]
% is set by controls: 0 for no effect and ±100 for the full control effect; potency is the fitted concentration of half-maximal effect.

Activity change, negative = inhibition, inactive:
O=C(CC(NS(=O)(=O)c1ccc(Cl)cc1)c1ccco1)NC1CCCC1 (centres undefined)
C[C@@H]1C[C@H]2[C@@H]3C[C@H](F)C4=CC(=O)C=C[C@@]4(C)[C@]3(F)[C@H](O)C[C@]2(C)[C@@]1(O)C(=O)CO
COc1cc([C@H]2c3cc4c(cc3[C@@H](O[C@@H]3O[C@H]5CO[C@@H](C)O[C@]5(O)C[C@H]3O)[C@@H]3COC(=O)[C@H]23)OCO4)cc(OC)c1O
CN1CCN(S(=O)(=O)c2ccc3[nH]cc(C(=O)O)c(=O)c3c2)CC1
Cc1cc(C)c2nc(N3CCCC3)c(C#N)cc2c1
N[C@H](C(=O)O)c1ccc(C(=O)O)c(O)c1
O/N=C1\CC2(Cc3nonc31)OCCO2
O=C(Cl)c1ccc([N+](=O)[O-])cc1
COCCNc1cc(-c2c(C)noc2C)ncn1
O=C(Nc1cccc(F)c1)N1CC2(CCN(C(=O)c3csnn3)CC2)C1
CCOc1ccc(C(=O)N(Cc2ccc(N(C)C)cc2)C2CCS(=O)(=O)C2)cc1 (centres undefined)
CC(C)Cn1c(CN(Cc2ccccc2)Cc2ccccc2)nc2c1c(=O)n(C)c(=O)n2C
Oc1cc2c(cc1O)CN(C(=S)NCCc1ccc(Cl)cc1)CCC2
N#Cc1cccc(-c2nc3cnc(N4CCNCC4)nc3n(C3CC3)c2=O)c1
O=c1c(CCc2ccccc2)nc2cncnc2n1C1CC1
CN(C)CCCn1c2ccccc2c2cnccc21 -5.16% [at 11 µM]
COC(=O)c1c(NC(=O)CSc2nc3c(c(=O)n(C)c(=O)n3C)n2C(C)C)sc(C)c1C
O=C(Nc1cccc(F)c1)N1CCC2(CC1)CCN(S(=O)(=O)c1ccccc1)CC2
Nc1ccccc1N
COC(=O)c1c(-c2ccc(C)cc2)csc1N
CN1CCc2[nH]nc(-c3n[nH]c4c3CN(C)CC4)c2C1 -1.93% [at 11 µM]
O=C(COc1ncnc2ccccc12)NC(=O)NCc1ccccc1
O=c1[nH]c(=O)n([C@H]2C[C@H](O)[C@H](CO)O2)cc1Br
Cc1nc2cnc(N3CCNCC3)nc2n(CCc2ccccc2)c1=O
COc1ccc(Cl)cc1NC(=O)C1CC(=O)N(c2ccc(F)cc2)C1 (centres undefined)
C=CC(=C)CCC=C(C)C
O=C(O)[C@@H]1[C@@H](C(=O)O)[C@]23C[C@@]2(C(=O)O)[C@]2(C(=O)O)CCC3=C3CCCC312 0.013% [at 11 µM]
COCCNc1ccnc(-c2cccc(NS(C)(=O)=O)c2)n1
CN1C(=O)C[C@H](c2ccccc2)C1=O -0.092% [at 26 µM]
Cn1c(=O)c(-c2ccccc2)nc2cnc(N3CCNCC3)nc21
O=C(c1ccncc1)N1CCC2(CCN(Cc3cc(C(F)(F)F)cc(C(F)(F)F)c3)CC2)CC1
Nc1nc2c(ncn2[C@H]2CC[C@@H](CO)O2)c(=O)n1C(=O)c1ccccc1 -4.52% [at 11 µM]
NS(=O)(=O)c1ccc(NS(=O)(=O)/C=C/c2ccccc2)cc1
C#CCN1CC(C)/C(=N/O)CC1C (centres undefined)
O=C(O)C1CCCN1S(=O)(=O)c1ccc2c(c1)CCC2 (centres undefined)
Brc1cc(Br)c(Oc2cc(Br)c(Br)cc2Br)cc1Br
COc1ccc(OC)c(CN2C(=O)CCC2(C)C(=O)NC2CCCCCC2)c1 (centres undefined)
Cc1ccc(S(=O)(=O)Nc2ccccc2CNc2c(C)n(C)n(-c3ccccc3)c2=O)cc1
O=S(=O)(c1ccccc1)N1CCC2(CC1)CN(Cc1nccs1)C2
CCOC(=O)c1c(NC(=O)CSc2nnc(CN3CCOCC3)n2C)sc2c1CCCC2
CC(C)CC1(C(=O)NCc2ccccn2)C=CCN1C(=O)c1ccccc1 (centres undefined)
CN(CCCNC(=O)CN1C(=O)CC(C)(C)S(=O)(=O)c2ccccc21)C1CCCCC1
Cc1ccc(CNC(=O)C2CC(=O)N(C3CCCCCCC3)C2)cc1 (centres undefined)
Cc1ccc(/C(=C/CN2CCCC2)c2ccccn2)cc1
COC(=O)C1(C)C=CCN1C(=O)c1ccccc1 (centres undefined)
CCC[C@H]1C(=O)N2C(N(C)C)=Nc3ccc(C)cc3N2C1=O -4.06% [at 26 µM]
COc1ccc(C[C@H](N)C(=O)N[C@@H]2[C@H](O)[C@H](n3cnc4c(N(C)C)ncnc43)O[C@@H]2CO)cc1
O=C(Nc1c[nH]c(=O)[nH]c1=O)Oc1ccccc1 1.58% [at 11 µM]
Cc1ccc(Br)cc1
CCN(Cc1ccncc1)C(=O)[C@@H](CO)c1ccccc1
CCOC(=O)c1nc(N)sc1C(=O)OCC
O=c1c(-c2ccc(F)cc2)nc2cncnc2n1-c1ccccc1
Cc1cccc(CNc2cc(-c3ccccc3Cl)ncn2)c1
O=C(O)CCCCC(=O)O
CCn1ccnc1C[C@@H]1COc2ccccc2O1
Cc1ccccc1N1CCN(S(=O)(=O)C[C@@]23CC[C@H](C[C@H]2NC(=O)[C@@H](N)CCS(C)(=O)=O)C3(C)C)CC1
COc1ccc(C(=O)N2CCC3(CC2)CCN(c2ccccn2)CC3)cc1
Cc1ccc(S(=O)(=O)C(C#N)c2nc3ccccc3nc2N2CCCC2)cc1C (centres undefined)
C(=C\c1ccccc1)/CSc1nnc(-c2cccnc2)n1Cc1ccco1
CC(C)(O/N=C(\C(=O)N[C@@H]1C(=O)N2C(C(=O)[O-])=C(C[n+]3ccccc3)CS[C@@H]12)c1csc(N)n1)C(=O)O -6.49% [at 26 µM]
CC/C=C/C/C=C/C/C=C/CCCCCCCC(=O)OCC
C[C@]1(O)CC[C@H]2[C@H]3CC=C4N5CCN=C5CC[C@@]4(C)[C@H]3CC[C@@]21C -4.96% [at 11 µM]
Cc1c(NC(=O)c2cccnc2)c(=O)n(-c2ccccc2)n1C 1.13% [at 26 µM]
CCC(C)(NC(=O)c1ccccn1)C(=O)NC1CCCCC1 (centres undefined)
c1ccc2c(Nc3ccncc3)nc(-c3ccoc3)nc2c1
CC(=O)CCS(=O)(=O)c1ccc(C)c(C)c1
S=c1c2[nH]cnc2ncn1CCSc1ncnc2nc[nH]c12 -3.58% [at 11 µM]
COC(=O)[C@@]1(Cc2ccc(OC)cc2)[C@H]2c3cc(C(=O)N4CCCC4)n(Cc4ccc(OC(F)(F)F)cc4)c3C[C@H]2CN1C(=O)c1ccccc1
CN1CCN(c2ncc3nc(-c4ccc(Cl)cc4)c(=O)n(-c4ccccc4)c3n2)CC1
c1ccc2c(c1)-c1ccccc1C2N1CC2CCC(CC2)C1 2.37% [at 11 µM]
COc1ccc(C(=O)N2CCC[C@@]3(CCN(C(=O)NC(C)C)C3)C2)cc1
CN1CCN(c2cc(=O)n(-c3ccc(Cl)cc3)c(=O)[nH]2)CC1
COCCn1c(=O)c(CCc2ccccc2)nc2cnc(N3CCNCC3)nc21
CC[C@]1(C)CC(=O)NC1=O
CC1(C)S[C@@H]2[C@@H](NC(=O)[C@@H](N)c3ccccc3)C(=O)N2[C@H]1C(=O)O
O=C(NCC12CC3CC(C1)CC(CNC(=O)N1CCCC1)(C3)C2)N1CCCC1
CN(C)c1ccc(-c2nc(NCCN3CCOCC3)c3ccccc3n2)cc1
Cc1nc2cnc(Oc3cccc(Cl)c3)nc2n(C2CC2)c1=O
CCCCC/C=C/C=C/C=O
Clc1ccc(Cc2nnc(-c3cccs3)o2)cc1
CCCn1c(-c2ccc(F)cc2)nc2c(NC3CCN(Cc4ccccc4)C3)nc(C)nc21 (centres undefined)
COc1ccccc1CNc1ccnc(-c2c(C)noc2C)n1
Cc1noc(C)c1-c1cc(NCc2cccnc2)ncn1
C[C@H](CCC(=O)O)[C@H]1CC[C@@H]2[C@H]3CC[C@H]4C[C@H](O)CC[C@@]4(C)[C@@H]3CC[C@@]21C -0.844% [at 11 µM]
CCCS(=O)(=O)N1CCC(C(=O)NCCCN(C)Cc2ccccc2)CC1
Cn1cc(-c2nc3cncnc3n(-c3ccccc3)c2=O)c2ccccc21
COC(=O)[C@H]1[C@H]2C[C@H]3c4[nH]c5ccccc5c4CCN3C[C@@H]2CC[C@@H]1O
CC1(CCC(=O)OC2CCCCC2)OCCO1 -2.62% [at 11 µM]
c1ccc2sc(SCCSc3nc4ccccc4s3)nc2c1 2.87% [at 11 µM]
CSc1ccc(S(=O)(=O)Nc2cccc(F)c2)cc1
CN1CCN(S(=O)(=O)c2ccc(NC(=O)C3CCCO3)cc2)CC1 (centres undefined)
CCCCC[C@H](O)CCCC(=O)O
C[C@@H]1O[C@@H](O[C@@H]2[C@@H](O)[C@H](OCCc3ccc(O)c(O)c3)O[C@H](CO[C@@H]3O[C@H](CO)[C@@H](O)[C@H](O)[C@H]3O)[C@H]2OC(=O)/C=C/c2ccc(O)c(O)c2)[C@H](O)[C@H](O)[C@H]1O
COc1ccc(NC(=O)N2CC3(CCN(C(=O)c4cccn4C)CC3)C2)cc1
COc1ccc(-n2c(=O)c(-c3cn(C)c4ccccc34)nc3cnc(OC)nc32)cc1

Potency, active:
Cc1cccc2cc(C#N)c(N3CCCC3)nc12 31.6 µM [activator]
Oc1c(C(c2ccccn2)N2CCOCC2)ccc2cccnc12 (centres undefined) 2 µM
COc1ccccc1CCn1c(=O)c(-c2cn(C)c3ccccc23)nc2cncnc21 0.631 µM [activator]
ON=C1/C(=N\O)CC2(C/C1=N/O)OCCO2 12.6 µM
